Screening data as filed in PubChem BioAssay.
MBNL1 CUG block: qHTS Assay for Inhibitors of MBNL1-poly(CUG) RNA binding; TR-FRET MBNL1-His/biotin-(CUG)12 binding, 665/545 ratio; Potency, µM (titrated, usually from 57.5 µM), inactives show at the top dose activity change, negative = inhibition, actives largely listed as inhibitors; 280,000 compounds, 0.036% hits; active = well fitted inhibition curve with a large enough effect in the signal ratio, with a control signal flat, not every such curve was filed as active; inconclusive = small, poorly fitted or top-dose-only effect, or effect the other way, or a change in a side signal; inactive = no such curve, though single readings can be large or run the other way; the % refers to the signal ratio; note: potency is the fitted concentration of half-maximal effect; % is set by controls: 0 for no effect and ±100 for the full control effect
Target sequence (Q9NR56 whole entry, looked up): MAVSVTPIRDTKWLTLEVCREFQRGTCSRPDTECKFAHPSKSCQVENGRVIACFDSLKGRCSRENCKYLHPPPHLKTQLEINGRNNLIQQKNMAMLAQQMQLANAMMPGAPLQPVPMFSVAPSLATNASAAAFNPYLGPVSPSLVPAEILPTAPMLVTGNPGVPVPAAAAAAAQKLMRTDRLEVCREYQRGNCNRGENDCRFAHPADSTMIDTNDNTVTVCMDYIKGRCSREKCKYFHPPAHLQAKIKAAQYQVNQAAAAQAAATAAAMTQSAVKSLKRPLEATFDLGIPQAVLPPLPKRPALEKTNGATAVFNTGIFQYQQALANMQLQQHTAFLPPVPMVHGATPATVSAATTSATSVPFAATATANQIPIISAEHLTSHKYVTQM
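Compound titration spanned 92 nM–58 uM against the MBNL1-His/biotin-(CUG)12 complex. After 60 min at room temperature with 5 nM streptavidin-XL665 and 0.055 ng/ul terbium anti-His, ratiometric 665/545 nm emission (Ex 340 nm) normalized to controls.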
CBFb RUNX1 block: qHTS Assay for Compounds Blocking the Interaction Between CBF-beta and RUNX1 for the Treatment of Acute Myeloid Leukemia | AlphaScreen CBFb-His/RUNX1-biotin binding, biochemical | Runt-related transcription factor 1 (Homo sapiens) + Core-binding factor subunit beta … | Potency, µM (top dose mostly 59.8 µM), for the others: at the highest dose activity, negative = inhibition, most hits filed as inhibitors | 230,000 tested, under 10 active | AID 1477, 2009; note: % of control where 0% means no effect
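Compounds were screened at multiple concentrations against a preformed CBF-beta(His)/RUNX1(biotin) complex (30 nM of each) for 15 min at room temperature, followed by 90 min with nickel and streptavidin beads and AlphaScreen reading.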
CtBP-E1A blk: qHTS Assay for Inhibitors of the CtBP/E1A Interaction. AlphaScreen GST-E1A/His-CtBP binding, 1536-well; stronger effect = lower value. CtBP / adenovirus E1A interaction (AlphaScreen). activity change, % (no concentration beside the values). 340,000 compounds, 0.49% hits; in the data active = activity change below about -65%; inconclusive = mostly about -30% to -63%; note: % is set by controls: 0 for no effect and ±100 for the full control effect
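GST-E1A and His-tagged CtBP (125 nM each as 5X stock) were preincubated with pin-transferred compound for 2 h at 37 °C in the dark, then glutathione donor and nickel acceptor beads were added for 1 h before AlphaScreen reading.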
Gal4-VP16 FLuc: VP16 counterscreen qHTS for inhibitors of ROR gamma transcriptional activity; Drosophila S2 Gal4-VP16 UAS-luciferase, luminescence, 20 h; Potency, µM (top dose mostly 53.6 µM), inactives show at the highest dose activity, negative = inhibition, actives largely listed as inhibitors; 310,000 compounds, 3.5% hits; AID 2546, 2010;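 note: Gal4-VP16 expression switched on by copper sulfate through the metallothionein promoter; potency is the fitted concentration of half-maximal effect; % is set by controls: 0 for no effect and ±100 for the full control effect; nearly all actives have a fitted effect of over 50% in size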
Six1-Eya2 blk: qHTS Assay for Inhibitors of the Six1/Eya2 Interaction; Homeobox protein SIX1 (Homo sapiens) + Protein phosphatase EYA2 (Homo sapiens), …; AlphaScreen GST-Six1/His-Eya2 binding, biochemical; stronger effect = lower value; activity change, % (no concentration beside the values); 360,000 compounds, 0.56% hits; AID 651725, 2012; in the data active = activity change below about -65%; inconclusive = mostly about -30% to -63%; note: % is set by controls: 0 for no effect and ±100 for the full control effect
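AlphaScreen with GST-Six1 and His-Eya2 (5X mix: 250 nM and 500 nM), glutathione donor and nickel acceptor beads; buffer 50 mM Tris pH 8.0, 300 mM NaCl, 1 mM TCEP; 1 h at 37 C in the dark.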
RORg inh: qHTS for inhibitors of ROR gamma transcriptional activity | Nuclear receptor ROR-gamma (Mus musculus), P51450 | Drosophila S2 Gal4-RORgamma UAS-luciferase reporter, 20 h | Potency, µM (series often up to 53.6 µM), for the others: at the top dose activity change, negative = inhibition, most hits filed as inhibitors | 310,000 compounds, 5.4% hits | AID 2551, 2010; note: potency is the fitted concentration of half-maximal effect; % is set by controls: 0 for no effect and ±100 for the full control effect; nearly all actives have a fitted effect of over 60% in size
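In this cell-based reporter format, copper sulfate (700 uM final) drives Gal4–ROR gamma fusion expression from a metallothionein promoter in Drosophila Schneider cells; compounds preincubated 1 hr, reporter read after 20 hr at ambient temperature.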
Starred values were filed as active, the others as inactive; ? = inconclusive; . = not tested or not shown; ! = a repeat was not active; [ ] = remark or other dose. The list is not random: actives were taken first. Their share in the collection is about 5.5%. Unless noted, calls come from the whole dose curve; as a rule, active = well fitted curve in the direction sought with a large enough effect; inconclusive = small, poorly fitted or top-dose-only effect, or another doubt; inactive = no such curve, though single readings can be large; an effect the other way counts as inactive or inconclusive.

SMILES | MBNL1 CUG block | CBFb RUNX1 block | CtBP-E1A blk | Gal4-VP16 FLuc | Six1-Eya2 blk | RORg inh
COc1ccc(Cl)cc1NC(=O)CNC(c1ccccc1)c1ccccc1 | -4% | . | 5 | 2.5µM* | 6 | ?
CC1=C(C)C(=O)C(C(CCCCCC(=O)O)c2ccccc2)=C(C)C1=O (stereo unspecified) | . | . | . | -1% | . | -3%
COc1ccc(O)c(-c2cc(-c3ccccc3Cl)[nH]n2)c1 | -4% | . | -16 | ? | -15 | ?
COc1ccc(/C=C(/NC(=O)c2ccc(C)cc2)C(=O)N2CCCC2)cc1OC | 6% | . | 2 | 3% | -1 | 1%
NC(N)=Nc1nc(CSCC/C(N)=N\S(N)(=O)=O)cs1 | . | 2% | . | 8% | . | 8%
Nc1nc(-c2nn(Cc3ccccc3F)c3ncccc23)ncc1C1CC1 | . | 1% | . | 13µM* | . | 1.8µM*
CCC(C)[C@@H](N)C(=O)N/N=C/c1cccc2nccnc12 (stereo partly specified) | . | -19% | -71* | 8% | -87* | -12%
COc1ccc(NC(=O)C2CCCN(CCCc3ccccc3)C2)cc1OCC(C)C (stereo unspecified) | 3% | . | . | -20% | 5 | -19%
O=C(NNC(=O)c1cccs1)c1ccccn1 | . | . | ? | . | -74* | .
O=C(Nc1ccc2c(c1)CCC2)c1cc(S(=O)(=O)Nc2ccc(F)cc2)c(Cl)cc1Cl | . | -5% | 6 | 6.3µM* | -6 | ?
O=C(CN1C(=O)c2cccc3cccc(c23)C1=O)NCCN1CCOCC1 | ? | -3% | 3 | 7% | 1 | -25%
O=C(c1ccccc1)c1nc[nH]c1C(=O)Nc1ccccn1 | ? | 10% | -20 | 18µM* | -16 | 13µM*
CC(C)CNC(=O)C1(C)CCCN1C(=O)CCc1cccs1 (stereo unspecified) | . | . | -7 | . | -7 | .
CC12CCC(C(=O)N(CSC(=S)N/N=C\c3ccccc3)C1=O)C2(C)C (stereo unspecified) | 2% | 3% | -1 | 1.6µM* | -3 | 1.1µM*
Cc1cc(C)cc(NC(=S)N2CCN(c3ccc(F)cc3)CC2)c1 | -6% | 10% | -9 | -25% | -6 | 7.1µM*
ON=C1CCC2CCCCC2C1 (stereo unspecified) | . | . | 1 | . | -3 | .
OC(c1ccc(F)c(F)c1)c1nc(-c2ccc3c(c2)OCO3)cs1 (stereo unspecified) | . | . | 5 | . | -5 | .
Cc1ccccc1-n1c(-c2ccc3ccccc3n2)n[nH]c1=S | . | 0% | -13 | 5µM* | -4 | 0.32µM*
COCCn1c(=O)c(C)nc2cnc(Oc3ccccc3)nc21 | . | . | . | -16% | . | 1%
COc1ccccc1-c1cnc(C(O)c2ccc(C)cc2C)[nH]1 (stereo unspecified) | . | . | -11 | . | 0 | .
Cc1ccccc1N=C1SCCN1C(=O)CN1C(=O)NC2(CCCC2)C1=O | . | . | 0 | . | -1 | .
CCN1C(=O)C2(C(C#N)=C(N)Oc3c2c(C)nn3-c2ccccc2)c2ccccc21 (stereo unspecified) | 3% | 1% | 6 | ? | 0 | ?
O=C(NNC(=O)c1cccc(C(F)(F)F)c1)c1ccncc1 | -1% | . | -1 | -6% | 8 | 10%
CCCOc1ccc(C(=O)NC(=S)NCc2cccnc2)cc1 | 13%[11.5 µM] | 12% | -2 | 13µM* | -5 | ?
Cc1nnc(SCc2cnc(-c3ccc(C(C)C)cc3)s2)n1C | 2% | 3% | 8 | 11µM* | 3 | 10µM*
SMILES | MBNL1 CUG block | CBFb RUNX1 block | CtBP-E1A blk | Gal4-VP16 FLuc | Six1-Eya2 blk | RORg inh
Cc1cccc(C)c1N1C(=O)c2ccccc2NC(=O)C1C(=O)Nc1ccc(N2CCOCC2)cc1 (stereo unspecified) | . | . | -4 | . | -4 | .
CN(C)/C=C1/C(=O)N(c2ccc([N+](=O)[O-])cc2)N=C1c1ccccc1 | ? | 11% | . | ? | . | ?
Cc1ccc(-c2ccc(/C=C(\C#N)C(N)=S)n2C)cc1 | . | ? | -22 | ? | -21 | 2.2µM*
COc1ccc(NS(=O)(=O)c2ccc(NC(=O)c3ccc(N(C)S(C)(=O)=O)cc3)cc2)c(OC)c1 | . | 3% | 4 | 11µM* | -4 | ?
Cc1ccccc1OCCn1c(C)nc2ccccc21 | -1% | . | -4 | 7.9µM* | 3 | 1%[1.91 µM]
N=C(N)SCc1nc2ccccc2c(=O)n1-c1ccccc1 | 3% | -1% | -83*! | ? | -82*! | 2%
CC(C)Oc1ccc(Br)cc1/C=N\NC(N)=S | 27% | 4% | -14 | 5µM* | -4 | 2µM*
COc1ccc(CN2CCN(C(=O)CN3C(=O)C4C5C=CC(C5)C4C3=O)CC2)c(OC)c1OC (stereo unspecified) | -9% | 5% | 0 | 6.3µM* | 2 | -28%
COc1ccc(-n2c(=S)[nH]c3cc(C(=O)N4CCN(c5ccccc5)CC4)ccc3c2=O)cc1 | -3% | . | 5 | ? | 4 | 10µM*
CC/C(=N\NC(=O)c1ccc2c(c1)OCO2)c1ccccc1 | -2% | . | 1 | 1% | 1 | ?
COc1ccccc1NCC(=O)N/N=C/c1sccc1C | ? | -1% | -7 | ? | -1 | ?
CN(/N=C/c1cc(Cl)cc(Cl)c1O)C(=S)NC(C)(C)C | -25% | 3% | . | 16µM* | -2 | ?
N#CCCn1c(=O)c(-c2ccc(Cl)cc2)nc2cnc(Oc3ccccc3)nc21 | . | . | . | -5% | . | 3%
CN=c1scc(-c2ccccc2F)n1/N=C/c1ccc(O)c(O)c1O | ? | . | ? | -72% | -75* | ?
CCN(CC(=O)NCCc1ccc(S(N)(=O)=O)cc1)Cc1nc2ccccc2c(=O)[nH]1 | 1% | 2% | -5 | 20µM* | -1 | 6.3µM*
Cc1cc([N+](=O)[O-])nn1CC(=O)N/N=C/c1ccc(O)cc1O | 22% | -27% | ? | -6% | -85* | ?
COc1ccc(NS(=O)(=O)c2ccc(NC(C)=O)cc2)c(OC)c1 | 5% | -6% | 4 | 1% | 1 | 14%
COc1ccc(/C=C/C(=O)Nc2cccc(S(=O)(=O)N3CCCC3)c2)cc1OC | ? | -17% | ? | 0% | ? | ?
